Source: PubChem BioAssay (National Center for Advancing Translational Sciences (NCATS))
Rows were chosen to be rich in hits. Some 2.7% of all compounds tested hit in one or more screens of this group.
IP6K1 inhibitor = Primary qHTS assay for small molecule inhibitors of Inositol hexaphosphate kinase 1 (IP6K1) | Inositol hexakisphosphate kinase 1 (Homo sapiens), Q92551 | IP6K1 kinase, ADP-Glo luminescence, 2 h; hits give low values | activity change, % (series mostly up to about 58 µM) | hit rate 0.81% among 140,000 | AID 1645851, 2021; in the data active = activity change below about -25%; note: % is set by controls: 0 for no effect and ±100 for the full control effect
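ADP-Glo luminescence measures ADP made by human IP6K1 during a 2 h RT reaction with ATP/IP6 (mix at 1.3 mM/130 uM); top library doses 57.5 and 19.1 uM final.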
KDM5B inhibitor = Primary screen for KDM5B Histone Demethylases FDH-coupled qHTS; KDM5B demethylase, FDH-coupled NADH fluorescence (FDH is formaldehyde dehydrogenase); hit rate 2.6% among 220,000; Lysine-specific demethylase 5B (Homo sapiens), Q9UGL1; Potency, µM (top dose mostly 57.7 µM), most hits filed as inhibitors; AID 1347165, 2019; active = well fitted inhibition curve with a large enough effect; inconclusive = small, poorly fitted or top-dose-only effect; inactive = no such curve, though single readings can be large or run the other way; note: potency is the fitted concentration of half-maximal effect; 0% is about no effect; nearly all actives have a fitted effect of over 70% in size
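Inhibition is measured as reduced NADH fluorescence generation from FDH coupling to formaldehyde release. Truncated KDM5BΔAP at 200 nM final acts on H3K4me3 peptide (12.5 µM in substrate mix) in pH 7.5 HEPES buffer with Tween-20, 30 min, room temperature.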
Active calls of the source: *; i = inactive; ? = inconclusive; · = no result shown.

SMILES | IP6K1 inhibitor | KDM5B inhibitor
COc1ccc(C(=O)NCc2nnc3ccc(-c4ccc(Cl)cc4)nn23)cc1F | -2 | ?
O=c1[nH]c(C2CCCN(Cc3ccccc3)C2)nn1-c1ccccc1 (stereo unspecified) | 14 | ?
CO[C@H]1C(=O)N(C2CCN(C(=O)c3cccc4[nH]ccc34)CC2)[C@H]1c1ccncc1 | 25 | 25µM*
Cc1ccc(OCC(=O)Nc2c(C)ccc3nsnc23)cc1C | · | i
CC(C)C[C@H](CO)NC(=O)C[C@@H]1c2nc(-c3cccnc3)sc2C[C@@H]2[C@](C)(CO)[C@H](O)CC[C@]21C | -12 | 32µM*
CC(=O)N1CCN(c2cc(-c3noc([C@@H]4CCCN4Cc4ccc(N(C)C)cc4)n3)ccn2)CC1 | 10 | 28µM*
COc1cccc(CNC(=O)C2CCN(c3nc4c(C)cc(C)cc4s3)CC2)c1 | · | i
COc1cccc(Nc2ccc3c(n2)C(C)(C(=O)NCc2cccs2)CN(C)C3)c1 (stereo unspecified) | -8 | 28µM*
CC(=O)N1C[C@H](NC(=O)c2cc3c(n(C)c2=O)CCCC3)[C@@H](C2CC2)C1 | 20 | 28µM*
Cc1ccc(C(=O)NCc2nnc3c(-c4nc(C5CC5)no4)cccn23)cc1C | 6 | 10µM*
CCCOc1nccnc1NC1CCN(C(=O)c2ccccn2)CC1 | 4 | 28µM*
COC(=O)CNC(=O)c1nc(-c2ccc(Cl)nc2)c2ccccn12 | -19 | ?
Cc1nc(-c2ccccc2)n(CC(=O)Nc2cccc(Cl)c2)c(=O)c1CCO | -2 | i
COc1cccc(CN2CCC(Cc3ncc(C)n3CC3CC3)C2)c1OC (stereo unspecified) | -14 | ?
O=C([C@H]1CCCN1C(=O)C1CC1)N1CCCC(c2nc3ccncc3[nH]2)C1 (stereo partly specified) | 12 | ·
CCOC(=O)c1cnc(Nc2ccc(C)c(F)c2)c2ccccc12 | · | i
O=C(NCc1ccc(F)cc1)c1nc(-c2ccc(Cl)nc2)c2ccccn12 | -9 | ?
COc1ccc(CC(=O)N2CCC3(CC2)CC(c2cccc(C(F)(F)F)c2)=NO3)cc1 | -2 | ·
CCc1noc(-c2ccn3c(CNC(=O)Cc4ccc(C)cc4)nnc3c2)n1 | 0 | 28µM*
CNC(=O)c1cc(-c2ccccc2OC)cc2c1OCCN2Cc1cccnc1 | -19 | 28µM*
COc1ccc([C@@H]2CN(c3ncccc3C#N)C[C@H]2NC(C)=O)cc1 | 4 | 28µM*
O=[S+]([O-])(c1ccncc1)c1nnn2c1nc(NCc1ccc(F)cc1)c1ccccc12 | 5 | i
O=C(/C=C/c1ccc(N(c2ccccc2)c2ccccc2)cc1)c1cccc(C(F)(F)F)c1 | · | i
Fc1ccc(CNC(=S)NCc2ccc(Cl)c(Cl)c2)cc1 | · | i
c1csc(CNCCCN2CCCCC2)c1 | · | i
SMILES | IP6K1 inhibitor | KDM5B inhibitor
Cc1cc2c3ccc(C)n3ccn2c1 | · | i
C=CCN1CCN(c2nc3c(c(=O)[nH]c(=O)n3C)n2Cc2cc(C)ccc2C)CC1 | · | i
Cc1cc(C)nc(CNC(=O)c2ccc3nc(-c4ccc(F)cc4)cn3c2)n1 | 2 | 28µM*
Cc1ccc(C)c(C(=O)Nc2ccc(Cl)c(C(F)(F)F)c2)c1 | · | i
O=c1c2nc(Nc3cccc(F)c3)ccc2ncn1Cc1ccccc1 | 6 | ?
Cc1ccc(CN(C)C(=O)Cc2c[nH]c3ccccc23)cc1 | · | i
COCc1nc2nc(-c3ccccc3)c(-c3ccc(OC)nc3)cc2n1C | 19 | 35µM*
O=C(NC1CCCCCC1)C1CCCN(c2ccnc3ccnn23)C1 (stereo unspecified) | 17 | ·
COC(=O)C1=C(C)N(c2cc(C)ccc2C)C(=S)NC1c1ccsc1 (stereo unspecified) | · | i
CCCc1noc(-c2ccn3c(CNC(=O)c4ccc(C)cc4C)nnc3c2)n1 | 19 | i
COc1cncc(N2C[C@H]3[C@H](C2)[S+](=O)([O-])C(C)(C)C(=O)N3Cc2ccccc2)c1 | -5 | 7.1µM*
Cc1ccccc1Nc1c2c(nc3nncn13)CCC2 | -7 | i
COc1cccc(COC(=O)C2CCN(S(=O)(=O)c3ccc(F)cc3)CC2)c1 | · | i
COc1ccc(-c2cc(C(=O)NC3CC3)c3c(C4CCNC4)noc3n2)cc1 (stereo unspecified) | -1 | 79µM*
COc1ccc(-c2cc(C(=O)NCc3cnn(C)c3)c3c(c2)N(C)CCO3)cc1 | -24 | 35µM*
Cc1ccc(C(=O)NC(c2nnc(SCC(=O)c3ccccc3)n2C)C(C)C)cc1 (stereo unspecified) | · | i
O=C1NC2(CCCN(Cc3ccc(F)cc3)C2)COc2ccccc21 (stereo unspecified) | 38 | 25µM*
